Screens: PubChem BioAssay, National Center for Advancing Translational Sciences (NCATS)
A selection: hits, their analogues and other compounds. The true share with any hit is near 18%.
DT40 TDP1 CPT: DT40-hTDP1 cell growth loss with CPT. chicken DT40 Tdp1-/-;hTDP1 cells + 20 nM CPT, ATP luminescence, 48 h. Potency, µM (highest dose often 46.2 µM), inactives show top-dose activity change, negative = growth inhibition, actives largely listed as inhibitors. 420,000 compounds, 12% hits; further: nearly all actives have a fitted effect of over 55% in size
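Cell growth measured by CellTiter-Glo luminescence after a minimum 48 h, 37 C compound exposure with 20 nM CPT in Tdp1-knockout DT40 cells stably expressing hTDP1, seeded 400/well; qHTS titration format.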
VDR inh: blocks the human vitamin D receptor. P11473. 400,000 compounds, 0.93% hits. VDR-SRC2-3 peptide fluorescence polarization, 2 h. Potency, µM, inactives show max response, negative = inhibition, hits mostly inhibitors. AID 504847
Target sequence (P11473 whole entry, looked up): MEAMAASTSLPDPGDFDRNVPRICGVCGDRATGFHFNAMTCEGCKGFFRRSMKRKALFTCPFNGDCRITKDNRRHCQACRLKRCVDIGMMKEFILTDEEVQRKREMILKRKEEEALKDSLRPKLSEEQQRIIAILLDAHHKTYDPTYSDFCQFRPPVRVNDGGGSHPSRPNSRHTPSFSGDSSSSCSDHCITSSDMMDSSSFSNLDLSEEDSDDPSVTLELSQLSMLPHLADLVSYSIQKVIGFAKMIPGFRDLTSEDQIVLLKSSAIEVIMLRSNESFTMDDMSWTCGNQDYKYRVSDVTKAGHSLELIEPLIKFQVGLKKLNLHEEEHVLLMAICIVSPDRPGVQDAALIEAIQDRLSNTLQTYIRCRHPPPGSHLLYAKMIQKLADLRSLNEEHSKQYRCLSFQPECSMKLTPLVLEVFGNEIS
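Measured by FP: displacement of SRC2-3 coactivator peptide from VDR by library compounds, following a two-hour ambient incubation.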
PLK1 PBD block: inhibitors of human PLK1 polo-box domain binding | Plk1 PBD binding of FITC phosphopeptide, fluorescence polarization | Potency, µM, without a hit: max response, negative = inhibition, most hits filed as inhibitors | 360,000 compounds, 2.8% hits | AID 720504; further: series mostly up to about 57 µM; nearly all actives have a fitted effect of over 65% in size
TDP1 inh: blocks human tyrosyl-DNA phosphodiesterase 1; Potency, µM (series often up to 130 µM), inactives show at the highest dose activity change, negative = inhibition, actives largely listed as inhibitors; Q9NUW8; recombinant TDP1, AlphaScreen DNA substrate cleavage; 350,000 compounds, 0.28% hits; further: nearly all actives have a fitted effect of over 40% in size
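AlphaScreen read-out: signal falls as enzyme removes the 3' tyrosine-FITC from a 5'-biotinylated DNA oligo (15 nM, 5 min, RT). Enzyme was E. coli-made recombinant Tdp1 at 1 nM, exposed to compound for 15 min beforehand; beads 10 ug/ml, 10 min.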
KAT2A inh: GCN5L2 (KAT2A) acetyltransferase inhibition. Potency, µM (doses to about 58.9 µM), for the others: top-dose activity change, negative = inhibition, most hits filed as inhibitors. AID 504327. GCN5L2 HAT assay, ThioGlo1 CoA-SH fluorescence. 390,000 compounds, 0.21% hits. Q92830
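Fluorescence readout, Ex340nm/Em540nm: ThioGlo1 (50uM final) reacts with free CoA thiol released as 20nM GCN5L2 acetylates H3(1-25) peptide (75uM) using acetyl-CoA (70uM). Compound and enzyme sat 15 min beforehand; 20 min room-temperature reaction.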
TDP1 cell noCPT: qHTS for Inhibitors of human tyrosyl-DNA phosphodiesterase 1 (TDP1): qHTS in cells in absence of CPT | DT40 Tdp1-/- hTDP1 cells, no CPT, ATP luminescence, 48 h | Potency, µM (doses to about 46.2 µM), for inactives: at the highest dose activity change, negative = growth inhibition, most hits filed as inhibitors | 420,000 compounds, 15% hits; further: nearly all actives have a fitted effect of over 55% in size
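Stably hTDP1-transfected Tdp1-null chicken DT40 cells were treated with library compounds minus camptothecin and grown for at least 48 hr at 37 °C, after which cellular ATP was quantified by luminescence.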
Starred values were filed as active, the others as inactive; ? = inconclusive; / = no result given; [ ] = dose if it differs, or a comment. The call rests on the fitted dose curve; in most records, active means well fitted curve in the direction sought with a large enough effect; inconclusive means small, poorly fitted or top-dose-only effect, or another doubt; inactive means no such curve, though single readings can be large; an effect the other way counts as inactive or inconclusive. On the % scale 0 is the no-effect control and ±100 the full control effect; potency means the concentration at half of the fitted maximal effect.

SMILES | DT40 TDP1 CPT | VDR inh | PLK1 PBD block | TDP1 inh | KAT2A inh | TDP1 cell noCPT
COc1ccc([C@H]2CC(=O)C=C(c3cccc(Br)c3)C2)cc1 | ? | 9.9% | -2.9% | -2.2% | -2.1% | ?
CS(=O)(=O)Nc1cccc(C2=NN(C(=O)c3ccc(F)cc3)C(c3cccs3)C2)c1 (centres undefined) | ? | 10.0% | -14.9% | / | 20.3% | ?
CC(=O)c1sc(C(=O)O)c(-c2ccco2)c1-c1ccco1 | 10.9% | -22.5% | ? | 50.1µM* | -5.5% | -18.6%
[O-][n+]1c(/C=C/c2ccccc2)ccc2ccccc21 | 20.6µM* | -15.5% | 3.2% | / | -7.3% | 16.4µM*
CN(C)CCCNc1c2c(nc3ccccc13)CCC2 | ? | -28.3% | 26.7µM* | / | -6.0% | 14.6µM*
CCN(CC)S(=O)(=O)c1ccc(N2CCN(C)CC2)c(NC(=O)COc2ccc(F)cc2Cl)c1 | ? | 9.1% | 3.4% | / | 2.1% | 16.4µM*
CCN(CC1COc2ccccc2O1)C(=S)Nc1ccccc1 (centres undefined) | ? | -7.0% | -5.5% | 1.0% | -4.2% | 2.82µM*
COc1ccc(C(=O)OCC(=O)c2ccc[nH]2)c(OC)c1 | 10.7% | -19.1% | -7.7% | 0.1% | -6.0% | -17.8%
Cc1nn(-c2ccccc2)c(NC(=O)c2cccs2)c(-c2ccccc2Cl)c1=O | 2.9% | -10.9% | -10.2% | 4.1% | -12.9% | -1.6%
Cc1ccc(C)c(CN2C(=O)c3ccccc3S(=O)(=O)c3ccc(C(=O)NCc4ccccc4)cc32)c1 | 19.6% | -4.6% | / | 2.3% | -7.4% | -17.2%
Cc1ccc(-c2cn(-c3ccc(OC(F)F)cc3)c3[n+]2CCCCC3)cc1 | 0.651µM* | -4.0% | -7.6% | 7.0% | -1.5% | 1.03µM*
CS(=O)(=O)N1CCC2(CCN(c3ccccn3)CC2)CC1 | 1.0% | -2.6% | / | / | -1.5% | 0.1%
Cc1cc(C)nc(Nc2nc(C(N)Cc3ccccc3)cs2)n1 (centres undefined) | 5.8µM* | / | -5.8% | / | / | 5.17µM*
CCc1nc(SCC(=O)Nc2ccc(C(=O)O)cc2)n[nH]1 | ? | 3.8% | -7.7% | 0.0% | -1.6% | -2.2%
Cc1cccc(C)c1NC(=O)c1csc(COCCO)n1 | -0.1% | / | -18.1% | / | / | -5.4%
Cc1ccc(C(C#N)c2ccc3c(C(F)(F)F)cc(C(F)(F)F)nc3n2)cc1 (centres undefined) | 25.9µM* | -5.0% | 1.8% | 10.4% | -6.3% | 18.4µM*
CCOC(=O)Cn1c(=N)n(CCOc2ccc(Br)cc2)c2ccccc21 | 23.1µM* | 5.1% | 2.2% | 2.6% | 2.7% | 16.4µM*
O=C(C[C@H]1C/C=C\C[C@H](NC(=O)OCC2c3ccccc3-c3ccccc32)C(=O)OC[C@H]2CCCN2C1=O)NCCO | 11.6µM* | 0.5% | -4.1% | -14.1% | 0.2% | 16.4µM*
CC(OC(=O)c1cnccn1)C(=O)Nc1nc(-c2cccc([N+](=O)[O-])c2)cs1 (centres undefined) | ? | 3.6% | -7.5% | 0.2%[56.1 µM] | -1.9% | ?
O=C(Cc1cccs1)Nc1nc(-c2cccnc2)cs1 | 16.4µM* | -6.4% | -4.4% | 5.7% | -10.2% | 8.2µM*
COc1cccc(-c2nc(NC3CCCC3)c3ccccc3n2)c1O | ? | 7.0% | -6.5% | / | -6.2% | 18.4µM*
COc1ccc(C(=O)OCC(=O)NC2CC2)cc1F | 9.5% | 15.1% | -18.5% | -2.9% | 3.9% | 3.6%
Cn1c(/C=C/c2ccccc2)nc2ccccc2c1=O | -76.2% | -18.8% | -1.5% | / | ? | ?
O=C(NCCc1ccccn1)c1c(-c2ccccc2)sc2ccccc12 | ? | -23.4% | -9.1% | 0.1% | -1.2% | 16.4µM*
CC[C@H](C)[C@H]1CNC(=S)N1CC1CCN(CC)CC1 | -5.5% | / | 5.9% | / | / | 1.4%
SMILES | DT40 TDP1 CPT | VDR inh | PLK1 PBD block | TDP1 inh | KAT2A inh | TDP1 cell noCPT
N#Cc1cccc(NC(=O)CNc2cc(S(=O)(=O)N3CCOCC3)ccc2N2CCCC2)c1 | ? | 8.5% | 7.5% | 8.5% | -14.9% | 23.1µM*
COc1ccc2oc3c(ccc[n+]3C)c(=O)c2c1 | -6.3% | / | -9.1% | / | / | -0.1%
Cc1cc2[nH]c3c4ccccc4nc(C)c3c2cc1C | 3.66µM* | 11.3% | 1.2% | / | / | 2.59µM*
O=C(NC(Cc1ccccc1)C(=O)N1CCN(c2ccc(F)cc2)CC1)c1ccccc1 (centres undefined) | ? | / | -3.0% | / | / | 25.9µM*
COC(=O)C1=C(C)NC(C)=C(C(=O)OC)C1c1ccc(OC(=O)c2oc3ccccc3c2C)c(OC)c1 | ? | -13.6% | -5.6% | 2.5% | -13.5% | ?
CC(C)(C)C(=O)N1CCN(S(=O)(=O)c2ccc3c(c2)OCCCO3)CC1 | ? | 16.1% | -6.5% | 3.5%[0.505 µM] | 1.4% | 18.4µM*
O=C(NCC1CCOCC1)c1cccc2c(-c3cccnc3)coc12 | -28.9% | / | -5.2% | / | / | ?
CCN(C[C@H]1N[C@@](CC)(C(=O)OC)[C@H]2C(=O)N(Cc3ccccc3)C(=O)[C@@H]12)S(=O)(=O)c1ccc(-c2ccccc2)cc1 | ? | 0.1% | -13.3% | 1.6% | -1.3% | ?
C=C[C@H]1CCC=C2C(=O)CCC[C@@H]21 | / | -2.7% | / | 2.5% | / | /
COc1cccc(NC(=O)CC(C)S(=O)(=O)c2ccc3c(c2)NC(=O)CO3)c1 (centres undefined) | -11.9% | 7.9% | / | 6.2% | -12.8% | ?
CC1(C(=O)NCc2ccc3c(c2)OCO3)CCN1C(=O)CC1CCCC1 (centres undefined) | ? | / | 0.5% | / | / | ?
Cc1nc(N2CCCC2)c2c(C(=O)N3CCN(c4cccc(C)c4C)CC3)c(C)oc2n1 | ? | -7.1% | / | 3.2% | 1.0% | ?
N#CC1=C(N)C(C#N)(C#N)C(c2ccncc2)C2CN(C(=O)OCc3ccccc3)CC=C12 (centres undefined) | 20.6µM* | ? | -14.1% | 1.7% | 10.7% | 16.4µM*
COc1cc2c(oc(=O)c3cc(C)cc(OC)c32)c2c(C3OC(C)C(O)C(C)(O)C3O)ccc(O)c12 (centres undefined) | 1.46µM* | -23.4% | -5.9% | / | / | 1.46µM*
NC(N)=N/N=C/c1ccc2cccc(OCc3ccccc3)c2n1 | 9.2µM* | -17.1% | -13.3% | / | -0.4% | 7.31µM*
COc1ccc(N2C(=O)CC(NC3CCCCNC3=O)C2=O)cc1 (centres undefined) | 0.4% | -12.9% | -7.5% | 4.4% | -0.3% | -16.3%
